Screening data deposited in PubChem by National Center for Advancing Translational Sciences (NCATS).
The list is not random: actives were taken first. Their share in the collection is about 5.8%.
SW480 rerep – induces DNA re-replication in SW480 colon adenocarcinoma cells | SW480 DNA re-replication, Hoechst DNA content imaging, 48 h | AID 624297 | Potency, µM (top dose mostly 46.1 µM), inactives show at the top dose re-replication activation, hits mostly activators | 340,000 tested, 1.8% active; further: % of control where 0% means no effect; nearly all actives have a fitted effect of over 55% in size
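Quantitative HTS format with DMSO vehicle controls; 48 hr drug incubation at 37 C, then 40 min Hoechst staining and scanning imager measurement at 405 nm excitation.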
PINK1 modulator – changes PINK1 expression; PINK1 immunofluorescence, high-content cytometry, 24 h; Potency, µM (series often up to 76.6 µM), without a hit: at the top dose activation (PINK1 increase), usual class: activators; 410,000 tested, 0.2% active; AID 624263; active means well fitted activation curve with a large enough effect; inconclusive means small, poorly fitted or top-dose-only effect; cell line not stated here; further: % of control where 0% means no effect; nearly all actives have a fitted effect of over 65% in size
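Fluorescence from anti-PINK1 antibody, together with nuclear and cell stains, was scanned on a laser-scanning cytometer. Before staining, stable-line cells were incubated 24 hours with compounds at 5 concentrations; primary antibody 12 h at 10 degrees C.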
KB-3-1 tox – KB-3-1 parental cell cytotoxicity; KB-3-1 viability, CellTiter-Glo ATP luminescence, 72 h; Potency, µM (doses to about 46.1 µM), usual class: cytotoxic; 400,000 tested, 1.4% active; further: on the % scale 0 is the no-effect control and ±100 the full control effect; nearly all actives have a fitted effect of over 60% in size
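Using CellTiter-Glo luminescence, growth of non-resistant KB-3-1 adenocarcinoma cells is assessed 72 h after pin-tool compound addition at 37 °C. Normalized responses across the concentration series yield fitted curves.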
12-LOX inh – blocks human arachidonate 12S-lipoxygenase; P18054; AID 1671190; purified 12hLO, xylenol orange hydroperoxide absorbance; Potency, µM (doses to about 108 µM), inactives show at the highest dose activity change, negative = inhibition, usual class: inhibitors; 580,000 tested, 1.1% active; further: on the % scale 0 is the no-effect control and ±100 the full control effect
Target sequence (P18054 whole entry, looked up): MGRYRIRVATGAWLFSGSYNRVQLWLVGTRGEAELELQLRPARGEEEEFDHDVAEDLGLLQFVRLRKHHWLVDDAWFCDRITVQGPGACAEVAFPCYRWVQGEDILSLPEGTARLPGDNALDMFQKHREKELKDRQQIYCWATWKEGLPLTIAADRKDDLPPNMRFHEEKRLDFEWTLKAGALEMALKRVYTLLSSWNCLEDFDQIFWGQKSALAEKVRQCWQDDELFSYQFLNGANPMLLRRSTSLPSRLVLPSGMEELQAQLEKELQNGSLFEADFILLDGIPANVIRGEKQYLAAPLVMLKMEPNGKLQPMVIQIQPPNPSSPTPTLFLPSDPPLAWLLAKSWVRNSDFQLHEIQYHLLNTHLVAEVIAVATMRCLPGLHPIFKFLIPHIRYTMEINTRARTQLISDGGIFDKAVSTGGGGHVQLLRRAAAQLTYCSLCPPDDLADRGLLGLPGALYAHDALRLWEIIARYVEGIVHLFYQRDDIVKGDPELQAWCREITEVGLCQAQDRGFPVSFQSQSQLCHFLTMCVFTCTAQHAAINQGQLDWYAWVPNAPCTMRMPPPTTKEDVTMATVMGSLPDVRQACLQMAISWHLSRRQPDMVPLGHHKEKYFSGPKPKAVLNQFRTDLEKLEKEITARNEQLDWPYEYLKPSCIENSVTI
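Purified human 12hLO (150 nM final) in 25 mM Hepes, 0.01% Triton X-100, pH 7.0 was preincubated 15 min at room temperature with compound. Then 40 uM arachidonic acid was added, 30 min. Hydroperoxide was read by Fe-XO absorbance ratio 573/405 nm.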
MCF10A rereplic – DNA re-replication induction in MCF 10a cells. Potency, µM (series often up to 46.1 µM), for the others: at the top dose activity, positive = re-replication, most hits filed as activators. MCF 10A DNA re-replication, Hoechst nuclear intensity, 48 h. 350,000 tested, 2.9% active; further: % of control where 0% means no effect; nearly all actives have a fitted effect of over 50% in size
KB-V1 cytotox – KB-V1 MDR subline cytotoxicity; Potency, µM (top dose mostly 46.1 µM), most hits filed as cytotoxic; 400,000 tested, 3.4% active; KB-V1 MDR cells viability, CellTiter-Glo, 72 h; further: on the % scale 0 is the no-effect control and ±100 the full control effect; nearly all actives have a fitted effect of over 60% in size
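Cytotoxicity toward P-gp-expressing KB-V1 cells was determined as loss of CellTiter-Glo luminescence after 72 h at 37 degrees C. Compounds were tested in quantitative HTS format across a concentration range, with curves fitted to normalized data.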
* = called active by the depositor; [ ] = remark or other dose. Unless noted, the call rests on the fitted dose curve; in most records, active means well fitted curve in the direction sought with a large enough effect; inconclusive means small, poorly fitted or top-dose-only effect, or another doubt; inactive means no such curve, though single readings can be large; an effect the other way counts as inactive or inconclusive. Potency means the concentration at half of the fitted maximal effect.

`O=c1c2ccccc2cnn1CN1CCN(S(=O)(=O)c2ccc(Cl)cc2)CC1` gave 12-LOX inh -10%.
CCOCc1c(C(=O)NC2=Nc3ccccc3NC(CC)=C2C(=O)OCC)oc2ccccc12 was read as SW480 rerep 21µM*, PINK1 modulator 0%, KB-3-1 tox inconclusive, 12-LOX inh -11%, MCF10A rereplic 10µM* and KB-V1 cytotox inconclusive.
`COc1ccc(CNCC(O)(c2ccccc2)c2ccc(Cl)cc2)cc1` (configuration not stated) gave SW480 rerep inconclusive, PINK1 modulator 16%, KB-3-1 tox inconclusive, 12-LOX inh inconclusive, MCF10A rereplic 14% and KB-V1 cytotox 13µM*.
Screening C=CCOC(=O)C1C(=O)CC(C)(O)C(C(=O)OCC=C)C1c1ccc(Cl)cc1 (configuration not stated) returned 12-LOX inh -9%.
`Cc1nc(NCCc2nccc(-c3ccccc3)n2)cc(C2CC(O)C2)n1` (configuration not stated) gave 12-LOX inh 61%.
S=c1[nH]c2ccc(Cl)cc2s1 was read as SW480 rerep -1%, PINK1 modulator 1%, KB-3-1 tox inactive, 12-LOX inh -74%, MCF10A rereplic 8% and KB-V1 cytotox inactive.
For CCn1cnc2c1c(=O)n(CC(=O)NC(=O)NCc1ccccc1)c(=O)n2Cc1ccccc1 the results were 12-LOX inh -3%.
For N#C/C(=C\c1cn(CCOc2ccccc2)c2ccccc12)C(=O)NCC1CCCO1 (configuration not stated) the results were SW480 rerep inconclusive, PINK1 modulator 4%, KB-3-1 tox inactive, 12-LOX inh -7%, MCF10A rereplic 19% and KB-V1 cytotox 6.5µM*.
Screening CC(=O)c1ccc(N2CCN(C(=O)c3cc(-c4ccncc4)nc4ccc(Cl)cc34)CC2)cc1 returned SW480 rerep -4%, PINK1 modulator -2%, KB-3-1 tox inactive, 12-LOX inh 65%, MCF10A rereplic 1% and KB-V1 cytotox 9.2µM*.
For Cc1ccc(NC(=O)c2cccc(-n3cnnn3)c2)cc1Cl the results were SW480 rerep 0.65µM*, PINK1 modulator 4%, KB-3-1 tox inactive, 12-LOX inh 15%, MCF10A rereplic inconclusive and KB-V1 cytotox inactive.
Screening CN(C)c1nc(N)nc(CSc2ncc(Cl)cc2Cl)n1 returned SW480 rerep 4%, PINK1 modulator 6%[38.3 µM], KB-3-1 tox inactive, 12-LOX inh -24%, MCF10A rereplic inconclusive and KB-V1 cytotox 15µM*.
For COc1cccc(S(=O)(=O)N2CCCC(CN3CCOCC3)CC2)c1 (configuration not stated) the results were 12-LOX inh 19%.
CCOCCOC(=O)c1nc2ccccc2nc1Nc1ccc(Cl)cc1 was read as 12-LOX inh 10µM*.
For CCN(Cc1ccc2c(c1)OCCO2)S(=O)(=O)c1ccc(NC(C)=O)cc1 the results were SW480 rerep 21%, PINK1 modulator -1%, KB-3-1 tox inactive, 12-LOX inh 40%, MCF10A rereplic 11% and KB-V1 cytotox inconclusive.
Cc1ccc(OCCn2c(CNc3cccc(C)c3)nc3ccccc32)cc1 was read as PINK1 modulator 2%, KB-3-1 tox inactive, 12-LOX inh 5% and KB-V1 cytotox inactive.
COC(=O)C1=C(C(=O)OC)C(c2cc(Br)ccc2O)c2sc(=O)[nH]c2S1 (configuration not stated) was read as SW480 rerep 23%, PINK1 modulator 0%, KB-3-1 tox inactive, 12-LOX inh 45µM*, MCF10A rereplic 4% and KB-V1 cytotox inactive.
`O=C(CN1CCC(n2nnc3cc(F)ccc32)CC1)NC1CC1` gave SW480 rerep -4%, PINK1 modulator -4%, KB-3-1 tox inactive, 12-LOX inh 0%, MCF10A rereplic 1% and KB-V1 cytotox inconclusive.
For N=c1c(C(=O)NCCN2CCOCC2)cc2c(=O)n3ccccc3nc2n1CCc1ccccc1 the results were SW480 rerep 10µM*, PINK1 modulator 1%, KB-3-1 tox inactive, 12-LOX inh -26%, MCF10A rereplic inconclusive and KB-V1 cytotox inactive.
Screening COc1ccc(/C=C2\SC(=O)N(CC(=O)Nc3cccnc3)C2=O)cc1OC returned SW480 rerep inconclusive, PINK1 modulator 7%, KB-3-1 tox inactive, 12-LOX inh 0%, MCF10A rereplic 12% and KB-V1 cytotox inactive.
`Cc1cccc2sc(=S)[nH]c12` gave PINK1 modulator 4%, KB-3-1 tox inactive, 12-LOX inh 32µM* and KB-V1 cytotox inactive.
Screening O=C1c2cccc3c([N+](=O)[O-])ccc(c23)C(=O)N1O returned SW480 rerep inconclusive, PINK1 modulator 15%, KB-3-1 tox inactive, 12-LOX inh -11%, MCF10A rereplic 21µM* and KB-V1 cytotox inactive.
`COc1ccc2[nH]c3c(N4CCC(O)(c5cccc(C(F)(F)F)c5)CC4)ncnc3c2c1` gave SW480 rerep inconclusive, PINK1 modulator 11%, KB-3-1 tox 13µM*, 12-LOX inh -25%[57.4 µM], MCF10A rereplic inconclusive and KB-V1 cytotox 18µM*.
Screening CC(=O)Nc1nc(-c2ccc3c(c2)CC(C)N3C(=O)C2CC2)c(C)s1 (configuration not stated) returned SW480 rerep inconclusive, PINK1 modulator -1%, KB-3-1 tox inactive, 12-LOX inh 3%, MCF10A rereplic 27% and KB-V1 cytotox inactive.
Screening COc1cc2nc(CN(C)CC(=O)Nc3ccc(F)cc3)[nH]c(=O)c2cc1OC returned 12-LOX inh -39%.
`CCCCC(=O)NC(c1ccc([N+](=O)[O-])cc1)c1c(O)ccc2ccccc12` (configuration not stated) gave SW480 rerep inconclusive, PINK1 modulator inconclusive, KB-3-1 tox inconclusive, 12-LOX inh -37%, MCF10A rereplic inconclusive and KB-V1 cytotox 16µM*.
For COc1ccccc1N1CCN(S(=O)(=O)c2cccs2)CC1 the results were SW480 rerep -4%, PINK1 modulator 5%[38.3 µM], KB-3-1 tox inactive, 12-LOX inh -11%, MCF10A rereplic 20% and KB-V1 cytotox inactive.
Screening Cc1ccc(Nc2n[nH]nc2C(=O)Nc2ccc(C)c(Cl)c2)cc1 returned 12-LOX inh 13%.
